Out of some 1,200 compounds screened, about 810 (68%) were called active. No rule for the calls is given here. The set was probably picked from earlier hits. Only a sample is shown. Potency and affinity values are given separately.
Experiment: TRPM1 promoter luciferase signal decrease, dose response, MITF inhibitor project, cell-based, SK-MEL-5, cherry-picked, set 3 (AID 493073)
Conditions: SK-MEL-5 TRPM1 promoter luciferase, 24 h; series mostly up to 35 µM; activity change, negative = inhibition: at the top concentration

Activity change, negative = inhibition, inactive:
Cc1ccc(NC(=O)Cc2noc3ccccc23)cc1 101%
C=CCNC(=O)c1ccc2nc(Cc3ccc(OC)cc3)oc2c1 19.8%
Cc1c(C(=O)Nc2ccc(S(=O)(=O)N(C)C3CCN(C)CC3)cc2)oc2c(Cl)cccc12 -97.5%
c1ccc(CSc2nnc(-c3ccco3)n2Cc2ccco2)cc1 75.4%
Cc1cccc(NC(=O)Cc2ccc(Br)cc2)n1 117%
O=C(NC1CC1)C1CCN(S(=O)(=O)c2ccc(Cl)c([N+](=O)[O-])c2)CC1 -67.9%
CN(c1ccc(O)cc1)c1nc(O)c(C2=c3ccccc3=NC2=O)s1 116%
CCOC(=O)c1cc(-c2ccc(OC)cc2)n[nH]1 78%
COc1c(C)cccc1C(=O)Nc1ccc(N2CCN(S(C)(=O)=O)CC2)cc1 -65.2%
Cc1ccc2oc(Nc3nc(C)c(C)c(C)n3)nc2c1 28.3%
Cc1c(OCC(=O)NC2CC(C)(C)NC(C)(C)C2)ccc2c1oc(=O)c1ccccc12 -99.4%
O=C1c2ccccc2C(=O)N1CCSc1ccccc1 102%
COc1cc(OC)cc(C(=O)Nc2ccc3c(c2)OCCO3)c1 98.8%
CN(C)CCNC(=O)/C(=C/c1ccc(-c2ccc(Cl)cc2)o1)NC(=O)c1ccccc1 -96.9%
CN(C)/C=N/c1ncc(C(=O)c2ccccc2)s1 55.9%
Cc1csc(N/N=C/c2ccc([N+](=O)[O-])cc2)n1 61%
CC(=O)c1sc(N/N=C\c2ccc(N(C)C)cc2)nc1C 82.6%
COc1ccc(-c2csc(N(C)C(=O)c3ccco3)n2)cc1 74%
C(=N\Nc1cc(N2CCCCC2)ncn1)/c1ccco1 -23.1%
N#C/C(=C\c1cccs1)C(=O)NCC1CCCO1 (stereo not drawn) 116%
N#C/C(=C\c1c[nH]c2ccccc12)C(=O)NC1CC1 85.3%
O=C(/C=C/c1ccccc1Cl)NC1CCCCC1 -21.5%
CCC1CCCCN1CCCNC(=O)c1cn(CC)c2ccc(S(=O)(=O)N(C)C3CCCCC3)cc2c1=O (stereo not drawn) -22.7%
O=C(Cn1nnc(-c2ccccc2Cl)n1)N1CCCCC1 -1.19%
COc1ccc(CCC(=O)N2CCc3ccccc32)cc1 67.5%
Cc1ccc(C(=O)Nc2ccccc2Cl)cc1 54.6%
Cc1ccc(C(=O)NC2=NCCS2)cc1Cl 71.2%
COc1ccc2c(c1OC)C(=O)N(c1ccc(C)cc1)C2 52.1%
ClC1(Cl)CC1CSc1nnc(-c2ccncc2)o1 (stereo not drawn) 83%
CCC(=O)NCCc1nc2cc(NC(=O)c3cccc([N+](=O)[O-])c3)ccc2n1C 51.1%
O=C(Nc1nnc(Cc2ccccc2)s1)c1ccccc1 68.1%
CC1(C)Cc2c(sc(NC(=O)Nc3ccccc3)c2C(N)=O)CO1 69.1%
COC(=O)c1c(NC(=O)c2nc3ccccc3s2)sc2c1CC(C)(C)NC2(C)C -108%
CCC(=O)Nc1cc(C(=O)OCC(=O)c2ccccc2Cl)ccc1C 76.3%
N#Cc1cnn2cc(CCN3CCOCC3)c(-c3ccc(F)cc3)nc12 10.1%
CC(C)N1C(=O)S/C(=C\c2ccc(-c3ccc(Cl)c(C(=O)O)c3)o2)C1=O 7.32%
OCC1CCCC(n2cnc3c(=S)nc[nH]c32)O1 (stereo not drawn) 13.4%
O=C(Nc1ccccc1Cl)Nc1cccc2cccnc12 68%
CCOc1ccc(C(=O)N2CCc3ccccc32)cc1 38.1%
O=C(c1cc2ccccc2oc1=O)N1CCN(c2ncccn2)CC1 67.3%
O=C(NCCNc1ccccc1[N+](=O)[O-])c1cc(F)c(F)cc1Cl -57.4%
Cc1cc2oc3ccc(NCCC4CCCN4C)cc3c(=O)c2cc1C (stereo not drawn) -104%
CS(=O)(=O)c1ccc2nc(NC(=O)c3ccccc3)sc2c1 12.7%
CC1Cc2ccccc2N1C(=O)c1ccc(Br)o1 (stereo not drawn) 81.6%
CCNC(=O)CC1C(=O)N(c2ccc(F)cc2)C(=O)N1CCc1ccc(OC)cc1 (stereo not drawn) 15.2%
COc1ccc(C(=O)CCNc2ccc(F)cc2)cc1 85.6%
CCN1CCN(c2ccc(S(=O)(=O)N3CCCCC3)cc2NC(=O)/C=C/c2cccc(OC)c2OC)CC1 -98%
Cc1ccc(NC(=O)c2ccccc2)cc1 80.8%
Cc1ccccc1C(=O)O/N=C(\N)c1ccc([N+](=O)[O-])cc1 13%
N/C(=N\OC(=O)c1ccc([N+](=O)[O-])cc1)c1ccc(Br)cc1 95.2%
COc1ccccc1N1CCN(/N=C/c2ccc([N+](=O)[O-])cc2)CC1 -13.3%
O=C(Nc1ccc(-c2cn3c(n2)SCC3)cc1)c1ccco1 56%
O=C(N/N=C/C=C/c1ccccc1)c1ccccn1 94.3%
Cc1ccc(CC(=O)Nc2ccc(Cl)cn2)cc1 56.5%
CC(=O)COc1ccc2cc(-c3ccccc3)c(=O)oc2c1 59.7%
COc1ccc(NC(=O)C2COc3ccccc3O2)cc1 (stereo not drawn) -82.9%
O=C(NC1=NCCS1)c1ccc(Cl)c(Cl)c1 44.6%
Cc1ccc(Nc2nnc(-c3ccccc3N)o2)cc1C 94.4%
COCc1cc(C)nc2sc(C(=O)Nc3cccc(OC)c3)c(N)c12 -17%
COc1ccc(/C=C/C(=O)NC(=S)N2CCN(c3ccccc3OC)CC2)cc1 69.5%
c1cnc(SCCOc2ccc3c(c2)CCC3)nc1 24.9%
O=C(Nc1ccccn1)c1ccc(Br)s1 56.3%
Cc1cc(N2CCOCC2)n2ncc(-c3ccccc3Cl)c2n1 102%
CC(=C/c1ccco1)/C=N/N1CCN(c2ccccc2)CC1 -79.5%
CCN(CC(=O)Nc1ccc2c(c1)OCCO2)C(=O)c1ccc([N+](=O)[O-])s1 -34.7%
Cc1ccc(NC(=O)c2cc(N3C(=O)C=CC3=O)ccc2N2CCOCC2)cc1Cl -88.5%
CS(=O)(=O)N1CCN(c2nc3ccc(Cl)cc3s2)CC1 78.7%
CCN(CC)C(=O)CCCOc1ccc(Cl)cc1Cl 20.3%
O=C(Nc1ccccc1F)C(=O)Nc1cccc2ccccc12 19.6%
COc1cc2ccccc2cc1C(=O)Nc1ccc(N2CCN(C)CC2)cc1 138%
CCOc1ccc(N/C=C/C(=O)c2ccc(OC)c(OC)c2)cc1 105%
CCOc1cccc(C(=O)NC2=NCCS2)c1 28%
CCCOC(=O)c1ccc(NC(=O)C2CCCO2)cc1 (stereo not drawn) 109%
O=[N+]([O-])c1cc(C(F)(F)F)ccc1NCCc1ccccn1 80.2%
Cc1cccc(OCC(=O)Nc2cccc(O)c2)c1 60.4%
Cc1ccc(OCC(=O)Nc2cccc(C)n2)c(C)c1 69.9%
COc1cccc(NC(=O)c2cc3ccccc3cc2OC)c1 51.2%
COc1cccc(NC(=O)c2cnn(-c3ccccc3)c2C)c1 -9.88%

Reference: PubChem BioAssay AID493073 (Broad Institute, 2011)
